The panel holds about 79,000 compounds, 15% with a hit somewhere; the sample as a whole holds those more often. The source made the active and inactive calls. No stated cut-off is given here; in the data, active means growth inhibition above about 70%; inactive means the rest.

The nature of the test: NCI Yeast Anticancer Drug Screen. Data for the sgs1 mgt1 strain (AID 161).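 Further: 0% = growth of cultures given vehicle only.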 Particulars: S. cerevisiae sgs1 mgt1 strain, at 50.0 µM, active compounds read high. The method, then: Growth inhibition of yeast strains with defined genetic alterations is measured as a screen for potential anti-cancer activity. Selected strains with alterations in DNA damage repair or cell cycle control were exposed to compounds and growth inhibition was measured relative to vehicle treated controls. The strain used in this assay is sgs1 mgt1
Consider `O=C(Nc1cccc(Cl)c1)Oc1ccc(S(=O)(=O)F)cc1Cl`, for which the growth inhibition was 95.7% (active).
Take `C/C=C1\C[C@@H]2C(OC)Nc3cc(O)c(OC)cc3C(=O)N2C1` (stereo not given in full): the growth inhibition is 84% (active).
`CC(C)(C)NP(=O)(NC(C)(C)C)NC(C)(C)C`: the growth inhibition was -17.2% (inactive).
Take `NC(C/C=C/P(=O)(O)O)C(=O)O` (stereo not given): the growth inhibition is -14.8% (inactive).
For `COC(=O)c1cc([N+](=O)[O-])cc([N+](=O)[O-])c1`, the growth inhibition was 16.5% (inactive).
In the case of `NC1CN2CCC1CC2` (stereo not given), the growth inhibition is -14.6% (inactive).
For `CN1CN(c2ccccc2)C2(CCN(CCCN(C)c3ccc(F)cc3)CC2)C1=O`, the growth inhibition was 6.35% (inactive).
The value for `O=C(Nc1c(Cl)cc([N+](=O)[O-])cc1Cl)C(=O)C1C(=O)NC(=S)NC1=O` was -12.1% (inactive); that for `Cc1ccc(C(=O)Nc2ccc(CP(=O)(O)O)cc2)cc1NC(=O)c1cccc(NC(=O)Nc2cccc(C(=O)Nc3cc(C(=O)Nc4ccc(CP(=O)(O)O)cc4)ccc3C)c2)c1` was 3.6% (inactive); that for `CSP(N)(=O)OC(C)C` (stereo not given) was -15.6% (inactive).
Take `Cc1ccccc1-n1c(/C=C\c2ccccn2)nc2ccccc2c1=O`: the growth inhibition is 33.4% (inactive).
The value for `C=CCSc1nc2ccccc2c(=O)n1-c1cc(OC)c(Cl)cc1OC` was 15.1% (inactive); that for `COc1cc2c(c3oc4cccc(O)c4c(=O)c13)[C@@H]1C=CO[C@@H]1O2` was -7.05% (inactive).
As to `O=NC1C(=O)NC(=O)NC1=O`, the growth inhibition is 3.45% (inactive).
Take `S=[As](c1ccc(-c2ccccc2)cc1)(c1ccc(-c2ccccc2)cc1)c1ccc(-c2ccccc2)cc1`: the growth inhibition was -39.5% (inactive).
With `COc1ccc(C(=O)O[C@H]2CC[C@@]3(C)[C@@H]4CC[C@H]5[C@]6(O)C[C@H](O)[C@@]7(O)[C@@H](CN8C[C@@H](C)CC[C@H]8[C@@]7(C)O)[C@]6(O)C[C@@]53OC24O)cc1OC`, the growth inhibition was -28.9% (inactive).
To `CO[C@H](C)[C@](O)(C(=O)OCC1=CCN2CC[C@@H](O)[C@H]12)C(C)C` belongs -8.8% (inactive); to `CNC(=O)Oc1cc(C)cc(C(C)C)c1`, 1.6% (inactive); to `COc1ccc(N2C(=O)C3C4c5ccccc5C(C3C2=O)[n+]2ccccc24)cc1` (stereo not given), 9.7% (inactive).
Turning to `O=C1CCC(=O)N1c1ccc([As](=O)(O)O)cc1`, the growth inhibition is 13.2% (inactive).
In the case of `O=S1(=O)OCCO1`, the growth inhibition was -3.8% (inactive).
The value for `O=c1oc2ccccc2c(O)c1C(c1ccc2c(c1)OCO2)c1c(O)c2ccccc2oc1=O` was 34.7% (inactive).
In the case of `O=C([O-])c1ccccc1[SH2+].[Cr+3].[NH-]CC[NH-].[NH-]CC[NH-].[O-][Cl+3]([O-])([O-])O`, the growth inhibition was -11.8% (inactive).
In the case of `O=C(C/C(=N/O)C(=O)NC1=C(Cl)C(=O)c2ccccc2C1=O)CC(c1ccccc1)c1c(O)c2ccccc2oc1=O` (stereo not given), the growth inhibition is 82.5% (active).
The value for `C[CH2][Sn]([I])([CH2]C)[CH2]C` was 97.1% (active); that for `CN(C)C1OCC(C)(C)CO1` was -5.55% (inactive).
To `Cn1nnc(-c2nnn(C)n2)n1` belongs -8.65% (inactive); to `Cc1ccc(NC(=O)N(C)N=O)cc1`, -4.3% (inactive); to `CC1=C(C)C(=O)OC(C(C)(O)C2(O)CCC3(O)C4CC(Cl)C5(O)C(O)C=CC(=O)C5(C)C4CCC32C)C1` (stereo not given), -18.7% (inactive).
On to `C[CH2][Pb]([Br])([CH2]C)[CH2]C`, for which the growth inhibition was -5.85% (inactive).
In the case of `O=P(OCCCCCl)(OCCCCCl)C(Cl)Cl`, the growth inhibition is 0.65% (inactive).
To `N#CCCCCN=[N+]=[N-]` belongs -12.6% (inactive).
Regarding `COc1ccc(CC(C)=O)cc1OC`, the growth inhibition was 19% (inactive).
With `C1CC[N-]CC1.CN(C)P(=O)(N(C)C)N(C)C.OO.OO.[O]=[Mo]`, the growth inhibition is 15.6% (inactive).
Take `NC1(C(=O)O)CCCC1`: the growth inhibition is -15.2% (inactive).
Consider `COc1oc(C2C/C(=C/C(C)=C/C(C)=C/C(C)=C/c3ccc([N+](=O)[O-])cc3)CO2)c(C)c(=O)c1C` (stereo not given), for which the growth inhibition is -9.4% (inactive).
Regarding `CC1=C(Cl)C=CP(=O)(Oc2ccccc2)C1` (stereo not given), the growth inhibition was -12.2% (inactive).
`CNCCc1ccc(O)cc1`: the growth inhibition was -0.75% (inactive).
As for `CCCCCCCCCCCCCCCC(=O)[O][Hg][c]1ccccc1`, the growth inhibition was 99% (active).
Turning to `C=CC(Cl)OC(=O)C(C)O` (stereo not given), the growth inhibition was 15.2% (inactive).

The values are drawn from PubChem BioAssay (NCI).
